According to PubChem BioAssay (NCATS):
“And” between values parts separate entries of the source, which are not always exact repeats. Equal entries are not always repeated. Records with an inconclusive call do not appear. The source made the active and inactive calls. Calls follow the shape of the dose curve; as a rule, active = well fitted curve in the direction sought with a large enough effect; inconclusive = small, poorly fitted or top-dose-only effect, or another doubt; inactive = no such curve, though single readings can be large; an effect the other way counts as inactive or inconclusive. Non-standard residues stand in square brackets, D forms with d. Residues, ends and D or L forms follow the SMILES beside them. *: point of attachment. Sta = CC(C)C[C@H](N)[C@@H](O)CC(=O)O; Isovaleryl = CC(C)CC(=O)*

Experiments:
[1] = qHTS of pediatric cancer cell lines to identify multiple opportunities for drug repurposing: Primary screen for SK-N-MC cells (AID 1347093)
Summary of the method: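 Metabolically active cells were quantified by ATP-dependent luminescence (CellTiter-Glo, 15 min at room temperature) following 48 h treatment. Cells had been plated at 500-1,000 per well and settled for 5 h beforehand.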

[2] = qHTS of pediatric cancer cell lines to identify multiple opportunities for drug repurposing: Primary screen for BT-37 cells (AID 1347094)
Summary of the method: (§1)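 ATP-based luminescence (CellTiter-Glo) quantifies viability after a 48-hour exposure. Compounds are dosed across 8 or 11 final concentrations; DMSO and 2.3 µM bortezomib serve as controls.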

[3] = qHTS of pediatric cancer cell lines to identify multiple opportunities for drug repurposing: Primary screen for NB-EBc1 cells (AID 1347095)
Summary of the method: as §1

[4] = qHTS of pediatric cancer cell lines to identify multiple opportunities for drug repurposing: Primary screen for Saos-2 cells (AID 1347097); also: nearly all actives have a fitted effect of over 40% in size
Summary of the method: as §1

[5] = qHTS of pediatric cancer cell lines to identify multiple opportunities for drug repurposing: Primary screen for SK-N-SH cells (AID 1347098); also: nearly all actives have a fitted effect of over 65% in size
Summary of the method: (§2)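 Cells (500-1,000/well) rested 5 h, then received compounds for 48 h; metabolically active cells were measured by CellTiter-Glo luminescence. Final concentrations spanned up to 46 µM (MIPE, 11-point) or 0.59 nM-46 µM (NPC, 8-point) in primary screens, 11-point in follow-ups.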

[6] = qHTS of pediatric cancer cell lines to identify multiple opportunities for drug repurposing: Primary screen for NB1643 cells (AID 1347099); also: nearly all actives have a fitted effect of over 50% in size
Summary of the method: as §1

[7] = qHTS of pediatric cancer cell lines to identify multiple opportunities for drug repurposing: Primary screen for LAN-5 cells (AID 1347100)
Summary of the method: as §2

[8] = qHTS of pediatric cancer cell lines to identify multiple opportunities for drug repurposing: Primary screen for BT-12 cells (AID 1347101); also: nearly all actives have a fitted effect of over 25% in size
Summary of the method: as §2

[9] = qHTS of pediatric cancer cell lines to identify multiple opportunities for drug repurposing: Primary screen for Rh18 cells (AID 1347102); also: nearly all actives have a fitted effect of over 65% in size
Summary of the method: as §2

[10] = qHTS of pediatric cancer cell lines to identify multiple opportunities for drug repurposing: Primary screen for OHS-50 cells (AID 1347103); also: nearly all actives have a fitted effect of over 40% in size
Summary of the method: as §2

[11] = qHTS of pediatric cancer cell lines to identify multiple opportunities for drug repurposing: Primary screen for RD cells (AID 1347104); also: nearly all actives have a fitted effect of over 55% in size
Summary of the method: as §1

[12] = qHTS of pediatric cancer cell lines to identify multiple opportunities for drug repurposing: Primary screen for MG 63 (6-TG R) cells (AID 1347105); also: nearly all actives have a fitted effect of over 50% in size
Summary of the method: as §1

[13] = qHTS of pediatric cancer cell lines to identify multiple opportunities for drug repurposing: Primary screen for control Hh wild type fibroblast cells (AID 1347106); also: nearly all actives have a fitted effect of over 55% in size
Summary of the method: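 Viability after 48 h compound treatment at 37C, 500-1,000 cells/well, read as ATP luminescence with CellTiter-Glo. Primary screens used 11-point (MIPE, 0.78 nM-46 µM) or 8-point (NPC, 0.59 nM-46 µM) final concentrations; follow-up screens used 11-point dilutions.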

[14] = qHTS of pediatric cancer cell lines to identify multiple opportunities for drug repurposing: Primary screen for Rh30 cells (AID 1347107); also: nearly all actives have a fitted effect of over 75% in size
Summary of the method: as §2

[15] = qHTS of pediatric cancer cell lines to identify multiple opportunities for drug repurposing: Primary screen for Rh41 cells (AID 1347108); also: nearly all actives have a fitted effect of over 70% in size
Summary of the method: as §1

[16] = qHTS of pediatric cancer cell lines to identify multiple opportunities for drug repurposing: Primary screen for U-2 OS cells (AID 1347096); also: nearly all actives have a fitted effect of over 50% in size
Summary of the method: as §2

[17] = qHTS of pediatric cancer cell lines to identify multiple opportunities for drug repurposing: Confirmatory screen for A673 cells (AID 1347110);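 also: cells exposed to compound for 48 h before the viability read; nearly all actives have a fitted effect of over 65% in size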
Summary of the method: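 Cells plated at 500-1,000/well were treated five hours later with multi-point dilutions up to 46 µM final. After two days, CellTiter-Glo was added and luminescence read.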

[18] = qHTS of pediatric cancer cell lines to identify multiple opportunities for drug repurposing: Confirmatory screen for SK-N-MC cells (AID 1347111);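 also: cells exposed to compound for 48 h before the readout; nearly all actives have a fitted effect of over 70% in size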
Summary of the method: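 Seed 500-1,000 cells/well; rest 5 h at 37 degrees C. Pin-transfer compounds, 11-point titration. Incubate 48 h. Add CellTiter-Glo, 15 min RT, read luminescence.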

[19] = qHTS of pediatric cancer cell lines to identify multiple opportunities for drug repurposing: Confirmatory screen for BT-12 cells (AID 1347112); also: nearly all actives have a fitted effect of over 55% in size
Summary of the method: as §2

[20] = qHTS of pediatric cancer cell lines to identify multiple opportunities for drug repurposing: Confirmatory screen for NB1643 cells (AID 1347109); also: nearly all actives have a fitted effect of over 45% in size
Summary of the method: as §2

Measured: Potency
Potency is read from the fitted curve at half-maximal effect.

O=Nc1c(-c2c(O)[nH]c3cc(Br)ccc23)[nH]c2ccccc12
active: [1] 2.09 µM | [2] 19.3 µM | [3] 8.33 µM | [4] 14.8 µM | [5] 17.1 µM | [6] 9.35 µM | [7] 18.7 µM | [8] 24.3 µM | [9] 18.7 µM | [10] 19.3 µM | [11] 16.6 µM | [12] 18.7 µM | [14] 18.7 µM | [15] 14.8 µM
inactive: [13]

C=CCc1cc(OC)c(O)c(C(=O)NCCO)c1
not listed: [4] | [12] | [17] | [18] | [19] | [20]
inactive: all other assays above

CNC[C@H](O)c1ccc(O)c(O)c1
not listed: [3] | [6] | [12] | [17] | [18] | [19] | [20]
inactive: all other assays above

CCCOc1ccc2nc(NC(=O)OC)[nH]c2c1
inactive: [5] | [9] | [13] | [14]
active: [1] 0.0422 µM | [2] 123 nM and 27.3 nM | [3] 0.001 µM | [4] 0.0299 µM | [8] 123 nM and 30.6 nM | [10] 61.7 nM and 13.7 nM | [17] 1.17 µM | [18] 1.31 µM | [19] 4.14 µM

O=C(O)c1cc(=O)c2c(OCC(O)COc3cccc4oc(C(=O)O)cc(=O)c34)cccc2o1
not listed: [4] | [7] | [12] | [17] | [18] | [19] | [20]
inactive: all other assays above

O=P(O)(O)C(O)(Cn1ccnc1)P(=O)(O)O
not listed: [4] | [7] | [17] | [18] | [19] | [20]
inactive: all other assays above

O=c1oc2cc(O)ccc2s1
active: [1] 23.5 µM
not listed: [4] | [6] | [11] | [17] | [18] | [19] | [20]
inactive: all other assays above

O=C1c2c(O)cc(O)cc2OC(c2ccc(O)c(O)c2)C1O (configuration not stated)
active: [1] 4.69 µM | [5] 30.4 µM
not listed: [4] | [6] | [7] | [10]
inactive: all other assays above

CC(C)c1ccc2c(c1)c(SC(C)(C)C)c(CC(C)(C)C(=O)O)n2Cc1ccc(Cl)cc1
active: [1] 8.33 µM | [2] 27.3 µM | [6] 16.6 µM
inactive: [16] | [13]

CN(C)[C@@H](CCOc1cccc2ccccc12)c1ccccc1
active: [1] 23.5 µM | [4] 26.4 µM | [10] 15.5 µM and 21.7 µM | [11] 33.2 µM
not listed: [2] | [8] | [17] | [18] | [19] | [20]
inactive: all other assays above

CCOC(=O)C1=C(O)C(=O)N(Cc2ccccc2)C1
not listed: [2] | [12] | [17] | [18] | [19] | [20]
inactive: all other assays above

Cc1c(C(=O)NN2CCCCC2)nn(-c2ccc(Cl)cc2Cl)c1-c1ccc(Cl)cc1
active: [1] 21.1 µM and 7.43 µM | [2] 3.85 µM | [5] 27.3 µM and 30.4 µM | [7] 3.72 µM | [8] 4.85 µM | [10] 4.85 µM | [11] 18.7 µM | [17] 20.8 µM | [18] 7.37 µM
inactive: [16] | [13] | [14] | [15]

CC(C)c1ccc2oc3nc(N)c(C(=O)O)cc3c(=O)c2c1
not listed: [4] | [14] | [17] | [18] | [19] | [20]
inactive: all other assays above

Nc1nc(Cl)nc2c1ncn2[C@H]1C[C@H](O)[C@@H](CO)O1
inactive: [16] | [9] | [13] | [15] | [19]
active: [1] 18.7 µM | [2] 0.273 µM | [6] 1.05 µM | [7] 0.418 µM | [10] 15.3 µM | [12] 29.6 µM | [20] 2.08 µM | [17] 3.69 µM | [18] 6.57 µM

CC(C)CC(=O)N[C@H](C(=O)N[C@H](C(=O)N[C@@H](CC(C)C)[C@@H](O)CC(=O)N[C@@H](C)C(=O)N[C@@H](CC(C)C)[C@@H](O)CC(=O)O)C(C)C)C(C)C (Isovaleryl-VV[Sta]A[Sta]-OH)
active: [20] 16.5 µM | [17] 1.47 µM | [18] 5.22 µM
not listed: [3] | [7] | [19]
inactive: all other assays above

Cc1ccc(S(=O)(=O)NC(=O)NN2CC3CCCC3C2)cc1 (configuration not stated)
inactive: [1] | [2] | [3] | [16] | [5] | [6] | [8] | [9] | [13] | [14] | [15]

CC(C)[N+]1(C)[C@@H]2CC[C@H]1CC(OC(=O)C(CO)c1ccccc1)C2 (some centres not stated)
inactive: [2] | [3] | [16] | [5] | [7] | [8] | [12] | [13]
active: [1] 9.35 µM | [6] 11.8 µM | [11] 29.6 µM

O=C1CCc2ccc(OCCCCN3CCN(c4cccc(Cl)c4Cl)CC3)cc2N1
active: [10] 6.92 µM and 24.3 µM
not listed: [4] | [7] | [8] | [14] | [17] | [18] | [19] | [20]
inactive: all other assays above

CN(C)c1ccc2nc3ccc(=[N+](C)C)cc-3sc2c1
active: [1] 1.18 µM and 1.19 µM | [2] 19.3 µM and 15.5 µM | [3] 2.09 µM and 2.66 µM | [16] 10.6 µM | [5] 3.41 µM and 5.45 µM | [6] 10.6 µM | [7] 1.68 µM | [8] 6.85 µM and 3.09 µM | [9] 7.43 µM and 3.35 µM | [10] 1.37 µM and 872 nM | [11] 2.35 µM and 3.76 µM | [12] 3.72 µM and 2.11 µM | [13] 11.9 µM | [15] 5.9 µM and 6.68 µM | [20] 3.29 µM | [17] 8.27 µM | [18] 1.17 µM | [19] 1.04 µM

CC(=O)Nc1ccc(O)cc1
not listed: [2] | [7] | [17] | [18] | [19] | [20]
inactive: all other assays above

COCCCN1CCC(NC(=O)c2cc(Cl)c(N)c3c2OCC3)CC1
not listed: [4] | [10] | [17] | [18] | [19] | [20]
inactive: all other assays above

Nc1cccc2c1CN(C1CCC(=O)NC1=O)C2=O (configuration not stated)
not listed: [4] | [7] | [12] | [14] | [17] | [18] | [19] | [20]
inactive: all other assays above

Cc1cc(=O)c2c(O)c3c(O)cc(=O)c4c3c3c(cc(O)c1c23)C(C)(C)C=4O
active: [1] 1.3 µM and 1.48 µM | [2] 1.69 µM and 6.85 µM | [3] 5.8 µM and 418 nM | [6] 1.16 µM and 2.35 µM | [7] 2.59 µM and 5.26 µM | [10] 1.51 µM and 2.43 µM | [11] 2.06 µM and 3.72 µM | [12] 920 nM and 4.69 µM | [15] 18.7 µM
inactive: [5] | [9] | [13]

COc1cc2nc(N3CCN(C(=O)C4CCCO4)CC3)nc(N)c2cc1OC (configuration not stated)
not listed: [2] | [12] | [17] | [18] | [19] | [20]
inactive: all other assays above

Clc1ccc(C(Cn2ccnc2)OCc2ccsc2Cl)c(Cl)c1 (configuration not stated)
active: [1] 2.66 µM | [2] 0.001 µM | [6] 11.9 µM | [9] 37.6 µM | [10] 24.3 µM | [20] 14.7 µM | [17] 20.8 µM | [18] 11.7 µM | [19] 16.5 µM
inactive: [16] | [5] | [13] | [14] | [15]

COc1c(O)cc2c(c1O)[C@@H]1O[C@H](CO)[C@@H](O)[C@H](O)[C@H]1OC2=O
not listed: [4] | [7] | [12] | [17] | [18] | [19] | [20]
inactive: all other assays above

CC[C@]1(O)C[C@H]2CN(CCc3c([nH]c4ccccc34)[C@@](C(=O)OC)(c3cc4c(cc3OC)N(C=O)[C@H]3[C@@](O)(C(=O)OC)[C@H](OC(C)=O)[C@]5(CC)C=CCN6CC[C@]43[C@@H]65)C2)C1
active: [1] 11.8 nM and 6.7 nM | [2] 21.7 nM and 17.4 nM | [3] 9.3 nM and 237 nM | [4] 0.0235 µM | [7] 8.3 nM and 59.6 nM | [8] 15.3 nM and 19.5 nM | [10] 12.2 nM and 12.3 nM | [12] 0.0335 µM | [20] 10.4 nM and 1.04 µM | [17] 14.7 nM and 18.5 nM | [18] 23.3 nM and 104 nM | [19] 36.9 nM and 208 nM
inactive: [9] | [13] | [15]
